Screen size: about 65,000 compounds; about 2,100 (3.2%) showed an effect of 50% or more. The median lay at about -52%. The list comes from a sample in which strong results are over-represented; it also holds similar structures and randomly drawn compounds.
Tested on: Plasmodium falciparum
Assay: Screen against P. falciparum Asexual Blood Stage (ABS), at 5uM
Type: functional, Dd2
Conditions: tested at 5 uM

SMILES | INHIBITION [%]
CCc1cc(N2CCNCC2)n2nc(C)c(C)c2n1 | -115
COc1ccc(Cl)cc1CN(C)C(=O)CN1C(=O)CCC1C (stereo unspecified) | -38.8
CS(=O)(=O)CCCNC1(c2ccc(Br)cc2)CCC1 | 78.5
COCC(O)CN(C)c1ccnc2cc(Br)ccc12 (stereo unspecified) | 94.4
NCC1(c2cccc(C(F)(F)F)c2)CCOCC1 | 69.9
Fc1cnc(N2CC3(CCN(Cc4ccsc4)C3)C2)nc1 | 3.41
CCN1CCC2(CC1)CN(CCO)c1ccccc12 | -30.2
CN(c1ncccc1C#N)C1CCN(Cc2ccncc2)CC1 | -82.3
Cc1cccc(CN2C[C@H](OCc3csc(C)n3)[C@H]3COC[C@H]32)n1 | -75.9
CCC(NCc1ccccc1C)c1ccccc1OCC(=O)NC (stereo unspecified) | 80
COc1ccc(C[C@H]2CN(Cc3ccoc3)CC[C@H]2OC)cc1 | 75.1
COc1ccc(CN2CCC3(CCCN(c4ncc(F)cn4)C3)C2)cc1 (stereo unspecified) | 87.1
c1ccc2c(c1)C(NC1CCCC1)CC21CCNCC1 (stereo unspecified) | 75.7
CC(C)(NCc1cccc(O)c1)c1ccc2c(c1)OCO2 | 88.9
COCCn1c(C(=O)NCc2n[nH]c(C)n2)cc2ccccc21 | -74.2
O=C(N1CCCO1)[C@]12COC[C@H]1CN(Cc1cccnc1)C2 | -58.8
CCCn1ncc(CN2CCCC(C(=O)c3ccc(SC)cc3)C2)c1C (stereo unspecified) | 65.8
Cc1cccc(-c2ncc(CNC(C)Cc3ncccc3C)cn2)c1 (stereo unspecified) | -7.12
CCn1cc(CN2CCCCC2CCn2ccnc2C)cc1C#N (stereo unspecified) | 78.2
c1cnc(NC[C@H]2OC[C@@H]3CCN(Cc4ccncc4)C[C@@H]32)nc1 | -102
CO[C@@H]1CC[C@H]2[C@H]1OCCN2CC1CCOCC1 | -21.2
CN(C)CCN1C(=O)CCCC12CCCN(Cc1cccs1)C2 (stereo unspecified) | 73.5

SMILES | INHIBITION [%]
Clc1cccc(C2CCN(c3ncnc4c3CCNC4)C2)c1 (stereo unspecified) | 79.6
CC(=O)N1CCC2(CC1)c1ncc(-c3cccnc3)n1CCN2C | -45.5
CC[C@H](C)[C@@H](CO)NC(C)Cc1ccccc1F (stereo partly specified) | 49.7
Cc1cc(CN2C[C@@H]3CN(C(=O)c4ccco4)CCO[C@@H]3C2)no1 | -45
CC(c1cccc(O)c1)N(C)S(=O)(=O)c1cccnc1 (stereo unspecified) | 71.4
CCc1c(C)sc2ncnc(N3CC[C@@H](N4CCC(O)CC4)[C@H](O)C3)c12 | 75.5
Cc1cccn2cc(CC(=O)N(CCN(C)C)CC3CCCO3)nc12 (stereo unspecified) | -84.6
Cc1ccc(-n2cnnn2)cc1NCC(=O)Nc1ccccc1Cl | 79.3
O=C1NC2(CCNCC2)CC1c1cccnc1 (stereo unspecified) | -11.2
Fc1cnccc1CN1CCC2(CCNCC2)C1 | -66.9
Cc1cc(C)cc(OCC(=O)N2CCCN(CC(N)=O)CC2)c1 | -21.7
Cc1ccc(O[C@@H]2C[C@H]3CN(C(=O)Cc4ccccn4)CCN3C2)cc1 | -77.2
Cc1ccccc1CC(=O)N1C[C@@H]2CC[C@H]1CN(Cc1cccnc1)C2 | -11.4
COc1ccc2ncn(Cc3ncc[nH]3)c(=O)c2c1 | -84.2
O=C(c1ccnnc1)N1C[C@@H]2OCCN(CCN3CCCC3)[C@@H]2C1 | -53.7
Cc1ncsc1CN1C[C@@H]2CN(Cc3cccnc3)CCO[C@@H]2C1 | -49.8
NCC(=O)N1CCCC1c1ccc(C(=O)NCc2ccoc2)s1 (stereo unspecified) | 92.6
O=C(C1CCCO1)N1CCC2(CC1)CNCCO2 (stereo unspecified) | -75.2
Cc1n[nH]c(C)c1CNC(=O)c1cn(CCC2CCCCN2)nn1 (stereo unspecified) | -24.9
COc1cnc(N2CC(N3CCOCC3)C2)nc1-c1ccnn1C | 75.3
CN(C)[C@@H]1CCN(C(=O)Cc2ccc(F)cc2)[C@H]1Cc1cnn(C)c1 | -2.98
CN1CCC(c2cncc(Cl)n2)CC1 | -28.5

SMILES | INHIBITION [%]
COCCN1CCN(Cc2ccncc2)[C@H]2CS(=O)(=O)C[C@H]21 | -111
OCCN1CCC(CNCc2ccc(N3CCCCC3)cc2)CC1 | 91.9
CC(Nc1nc(-c2ccncc2)nc2c1CCNC2)c1ccccc1 (stereo unspecified) | 71.5
c1ccc(CO[C@H]2CC[C@H]3[C@H]2OCCN3Cc2nccs2)nc1 | -8.49
CC(C)=CCN1CCC2(CC1)c1ccccc1[C@@H](N1CCSCC1)[C@@H]2O | 78.5
O=C(c1cccnc1)N1CCO[C@@H]2CNC[C@@H]21 | -20.6
c1cc2c(cc1C1(CNC3=NCCN3)CCCC1)OCCO2 | 81.1
Cc1cnn(CC(C)NCCc2cccs2)c1 (stereo unspecified) | -30.1
Cn1cc(CN2C[C@H]3CCC[C@@H](CNc4ncccn4)[C@H]3C2)cn1 | -87.3
CN1CCCN(C(=O)c2ccnn2-c2ccc3ccccn23)CC1 | 70.8
FC(F)(F)c1nc(C2CCNCC2)no1 | -40.3
CCN1C[C@@H]2[C@@H](OC)CCN(S(=O)(=O)c3cccnc3)[C@@H]2C1 | -17.9
CC(C)NC(=O)C1(Cc2ccccc2-c2ccccc2)CCCNC1 (stereo unspecified) | 76.7
CC(C)N1CCC2(CC1)NC(=O)c1cc(Br)ccc1-n1nnnc12 | -84.6
O=C(N1CCCO1)[C@@]12CCO[C@@H]1CCN(Cc1ccccn1)C2 | -110
NCCC(Cc1ccccc1)c1ccco1 (stereo unspecified) | 84.1
Cc1cccc(CN2C[C@@H](NC(=O)C3CCC3)[C@H]3COC[C@H]32)n1 | -50.1
O=C1[C@@H]2CN(Cc3ccccn3)C[C@H]2CCN1c1cncnc1 | -99.9
CN1C(Cn2cccn2)C[C@@H]2CN(Cc3cccnc3)CC[C@@H]21 (stereo partly specified) | 11.2
COc1cccc(CNCc2cccnc2-n2cccn2)c1OC | 70.1
Cc1ccc(N2CC[C@@H]3[C@@H]2CCN3Cc2ccsc2)nn1 | -103
c1ccc(COC[C@H]2CCC[C@@]23CNCCO3)nc1 | 44.1

SMILES | INHIBITION [%]
CN(C)c1nc2c(c(NCc3cc(O)ncn3)n1)CCCC2 | 89.4
COc1ccc(CNC(C)Cn2cccn2)cc1OC (stereo unspecified) | -66.8
Clc1ccccc1CCN1CCN(c2ccc3nncn3n2)CC1 | 74.9
Cc1cnn(CC(C)NCc2ccc(C#N)cc2)c1 (stereo unspecified) | -64.7
CN(C)[C@@H]1CN(C(=O)Cc2ccc(F)cc2)[C@@H]2CCCO[C@H]12 | -29.9
O=C1CO[C@H]2CN(C3CCOCC3)C[C@H]2N1Cc1ccncc1 | -53.2
COc1cc(CN2CCCC(Nc3cccc(F)c3)C2)cc(Cl)c1O (stereo unspecified) | 91.7
O=C(NCc1ccccn1)[C@@H]1COC[C@H]2CNC[C@H]21 | -8.97
O=C(Nc1cccnc1)[C@H]1C[C@@H]2CCN(Cc3nccs3)C[C@@H]2O1 | -177
Cn1c(CCN2CCN(c3ccc(O)cc3)CC2)nc2ccccc21 | -128
O=C([C@@H]1CC[C@@H]2[C@@H](CCN2Cc2ccncc2)O1)N1CCCCO1 | -84.8
Cc1nc(O)cc(CN2CC=C(c3cnn(C(C)(C)C)c3)CC2)n1 | -58.8
O=C1CCC2(CCCN(C(=O)c3ccco3)CC2)N1 (stereo unspecified) | 40.8
Cn1cc(CN2CC[C@H]3CO[C@H](CNc4ncccn4)[C@H]3C2)cn1 | -108
CC(C)(CNc1ccc(C#N)c(C(F)(F)F)c1)C(N)=O | -66.3
CCc1cccnc1NCc1cnc(N2CCOCC2)nc1 | -53.7
CN(C)CCN1CCO[C@H]2CN(Cc3ccccn3)C[C@H]21 | 11.1
CSC1(CNC(=O)NC(C)Cc2cccc(F)c2)CCOCC1 (stereo unspecified) | -25.5
CN1CCCc2c1nc1c(c2N)CCCC1 | 75.8
Cc1cc(CN2CCc3nc(N4CCOCC4)nc(O)c3CC2)c(C)s1 | 77.6
Cc1nc(CN)cc(N2CCC(O)(c3ccc(Cl)cc3)CC2)n1 | 72.2
c1ccc(Oc2cccc(OC34CCCN(CC3)C4)c2)cc1 (stereo unspecified) | 76.9

SMILES | INHIBITION [%]
COCCCNC(=O)c1cn(C(C)(C)C)c2ncccc12 | -71.7
Cc1cc(F)ccc1N1CCC(N2C[C@@H](CN(C)C)[C@@H](CO)C2)CC1 | 92.6
Cc1cc(C)c2[nH]c(C)c(CC(=O)N(C)CCN(C)C)c2c1 | 61.9
CC(C)CCC(=O)N1C[C@H]2CCN[C@H]2C1 | -114
O=C1N(Cc2cccnc2)CCC12CCCNC2 (stereo unspecified) | -85.5
O=C(C1CC2(CCNCC2)CN1)N1CCN(c2cccc(Cl)c2Cl)CC1 (stereo unspecified) | 79.2
Cn1cc(N2CC[C@@H]3CN(Cc4ccncc4)C[C@H]3C2=O)cn1 | -102
Cn1cc(C2SCC(=O)Nc3c2cnn3C(C)(C)C)cn1 (stereo unspecified) | -6.82
COCCN1CC[C@@H]2CN(Cc3cccnc3OC)C[C@@H]2C1 | -68
CNC(=O)CCN(C)CC1(c2ccc(Br)cc2)CC1 | 87.3
CN(Cc1nc2ccsc2c(=O)[nH]1)C[C@@H]1CCCN2CCCC[C@H]12 | -20.7
O=C(C1CC1)N1CC2(CCNCC2)C1 | -76.2
COc1cc(CNCC(O)c2ccccc2F)cc2c1OCO2 (stereo unspecified) | 78
COc1cccc(C2=CCN(CCN3CCCC3=O)CC2)c1 | 12.8
Cc1ccnc(NCCNC(=O)C2CC3(CCNCC3)CN2C)c1 (stereo unspecified) | -81.4
c1cc(CNCc2ccnc(N3CCCC3)c2)c2c(c1)OCCCO2 | -20.5
CNc1ncccc1C(=O)N1CCN(C)C2(CCN(C)CC2)C1 | -111
CN(C)C(=O)N1CCC2(C1)CN(c1cccnc1)C(=O)CN2C (stereo unspecified) | -35.4

From ChEMBL document CHEMBL4513216, “Probing the Open Global Health Chemical Diversity Library for Multistage-Active Starting Points for Next-Generation Antimalarials” (ACS Infect Dis, 2020)
